Laboratory results published in publication PMC4336329 (PLoS ONE, 2015).
The campaign covered roughly 310,000 compounds. About 14,000 (4.5%) showed an effect of 50% or more. Effects have a minus sign here. Shown is part of a subset that was picked to be rich in strong results.

Target: human ether-à-go-go-related gene (hERG) potassium channel (human, UniProt Q12809)
Experiment: primary screen, population patch clamp on CHO cells stably expressing hERG; higher = less effect of the substance
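Also: peak tail current of the secondary pulse compared with the same well before compound.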

human ether-à-go-go-related gene (hERG) potassium channel, sequence (Q12809 whole entry, looked up): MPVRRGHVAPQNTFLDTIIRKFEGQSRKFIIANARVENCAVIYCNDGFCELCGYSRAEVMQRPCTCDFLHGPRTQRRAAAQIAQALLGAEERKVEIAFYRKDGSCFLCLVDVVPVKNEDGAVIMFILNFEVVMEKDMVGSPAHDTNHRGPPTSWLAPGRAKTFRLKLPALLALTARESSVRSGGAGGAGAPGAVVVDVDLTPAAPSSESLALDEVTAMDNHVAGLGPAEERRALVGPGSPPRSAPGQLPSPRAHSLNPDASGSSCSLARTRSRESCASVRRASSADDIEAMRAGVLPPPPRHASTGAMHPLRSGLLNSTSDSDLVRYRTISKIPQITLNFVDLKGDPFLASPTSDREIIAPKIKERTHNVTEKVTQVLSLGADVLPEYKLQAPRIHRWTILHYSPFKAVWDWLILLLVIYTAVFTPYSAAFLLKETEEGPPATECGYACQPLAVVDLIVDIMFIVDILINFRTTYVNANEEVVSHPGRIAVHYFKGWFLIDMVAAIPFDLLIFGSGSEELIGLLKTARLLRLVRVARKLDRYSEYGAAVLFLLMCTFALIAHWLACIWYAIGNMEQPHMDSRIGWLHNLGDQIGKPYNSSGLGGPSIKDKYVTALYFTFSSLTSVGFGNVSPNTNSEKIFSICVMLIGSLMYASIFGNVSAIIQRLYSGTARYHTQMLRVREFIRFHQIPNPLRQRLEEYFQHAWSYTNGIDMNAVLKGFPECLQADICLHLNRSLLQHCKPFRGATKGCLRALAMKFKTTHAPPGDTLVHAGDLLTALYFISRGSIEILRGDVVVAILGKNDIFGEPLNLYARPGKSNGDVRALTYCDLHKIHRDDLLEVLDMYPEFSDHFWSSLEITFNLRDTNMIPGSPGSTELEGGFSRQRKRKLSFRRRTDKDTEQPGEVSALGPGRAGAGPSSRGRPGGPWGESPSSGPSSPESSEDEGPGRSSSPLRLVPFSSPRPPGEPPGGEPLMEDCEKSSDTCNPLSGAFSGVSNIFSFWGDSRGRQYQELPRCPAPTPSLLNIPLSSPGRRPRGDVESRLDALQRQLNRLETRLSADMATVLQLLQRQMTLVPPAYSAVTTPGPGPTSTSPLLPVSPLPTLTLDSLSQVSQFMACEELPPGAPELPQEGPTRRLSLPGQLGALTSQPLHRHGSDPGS

SMILES | hERG current change (%, negative = inhibition) at 10uM
Cc1occc1C(=O)NNC1=CC(=O)CC(C)(C)C1 | 13.3%
Cc1ccc(Cn2nnnc2CN2CCC(n3nnc4cc(C)ccc43)CC2)cc1 | -65.2%
Cc1cc(C)nc(SCc2nc3nc(C)cc(C)n3c2Br)n1 | -22.6%
CC(C)CCN1CCN(CC(c2ccccc2)c2ccccc2)CC1CCO (stereo not drawn) | -82.3%
COc1ccc(-c2cc(O)cc(O)c2)cc1 | -3.33%
Cc1ccccc1CC1(CO)CCCN(Cc2ccccc2Cl)C1 (stereo not drawn) | -25.6%
COc1ccc(N(CC(O)CN2CCOCC2)S(=O)(=O)c2ccccc2)cc1 (stereo not drawn) | -12.1%
COc1ccc(-c2csc(NC(=O)CN3C(=O)CCC3=O)n2)cc1OC | 11.4%
O=C(Nc1ccccc1N1CCN(C(=O)c2ccccc2)CC1)c1ccc(Cl)cc1 | -73.2%
Cc1cccc(NS(=O)(=O)c2ccc3c(c2)NC(=O)CO3)c1C | 3.88%
N#CC(C#N)C(c1ccsc1)c1c(-c2ccccc2)[nH][nH]c1=O (stereo not drawn) | -3.36%
CC1CN(c2ncnc3c2c(-c2ccccc2)cn3-c2ccc(F)cc2)CC(C)O1 (stereo not drawn) | 12%
COc1ccc(/C=C/C(=O)NC(=S)NNC(=O)c2c(-c3ccccc3)noc2C)cc1 | 11.4%
CC(C)NC(=O)CN1CCN(Cc2nc(-c3cccs3)no2)CC1 | 19.9%
Cc1ccccc1CC(=O)NCc1cccnc1 | 10.8%
COc1ccccc1OCCCn1cc(C(=O)C2CC2)c2ccccc21 | -2.64%
O=C(OCn1nnc2ccccc2c1=O)c1cc(-c2ccccc2)nc2ccccc12 | 6.74%
COc1ccc(C(=O)/C=C2\Sc3ccccc3N2C)cc1 | 11.1%
COc1ccc(-c2[nH]ncc2Oc2ccccc2OC)c(O)c1 | -11.3%
COCC1CCN(C(=O)c2cc(COc3ccc(F)cc3F)on2)C1 (stereo not drawn) | -13.2%
CCc1ccc(N(C(C)=O)C2C=CS(=O)(=O)C2)cc1 (stereo not drawn) | -6.3%

SMILES | hERG current change (%, negative = inhibition) at 10uM
CCCN1C2CCCC1CC(NC(=O)NC1CCCCC1)C2 (stereo not drawn) | -12.4%
COC(=O)C1Cc2c([nH]c3ccccc23)CN1 (stereo not drawn) | 1.45%
Oc1ccc(C[C@@H]2CNCCN2CCc2cccc3ccccc23)cc1 | -64.5%
CCn1cc(CN2CCCC(C(=O)Nc3cccc(-c4cc5ccccc5[nH]4)c3)C2)cn1 (stereo not drawn) | -6.49%
COc1ccccc1CNC(=O)COC(=O)Cc1ccc(F)cc1 | 8.81%
O=C(C1CCCCC1)N(Cc1ccccc1)c1ccccn1 | 1.25%
O=C(CCN1C(=O)C2C3C=CC(C3)C2C1=O)N1CCN(c2ccccc2Cl)CC1 (stereo not drawn) | -57.2%
COC(=O)c1c(NC(=O)c2ccco2)sc2c1CC(C)(C)NC2(C)C | -21.2%
CC1CN(C(=O)CCC(=O)NCc2ccccc2)c2ccccc2O1 (stereo not drawn) | 0.256%
CSc1nccc(N/N=C/c2ccccc2)n1 | 23.9%
CCc1noc(C)c1C(=O)N1CCCC(C(=O)c2cc(F)ccc2OC)C1 (stereo not drawn) | 18.6%
COc1ccc(SC[C@H](Cc2ccccc2)N2CC[C@@H](NC(=O)OCc3ccccc3)CCC2=O)cc1 | -10.2%
O=C(Nc1ccc(N2CCN(C(=O)c3cccs3)CC2)cc1)c1cccc(F)c1 | -62.6%
CCOc1cc2c(C#N)c(N3CCNCC3)nc(N)c2c(N)n1 | 5.41%
c1ccc2c(c1)CC(CN1CCNCC1)O2 (stereo not drawn) | -52.3%
Cc1ccc(-c2nnc(N3CCN(C(=O)COc4cccc(C)c4)CC3)c3ccccc23)cc1 | -54.6%
Cc1oc(-c2ccc(Cl)cc2)nc1CN1CCCN(C(=O)c2ccco2)CC1 | -72.4%
CCOC(=O)c1c(NC(C)=O)sc2c(OC(C)=O)cccc12 | 8.8%
CC(=O)Nc1ccc(C(=O)NN2C(=O)c3ccccc3C2=O)cc1 | 7.29%
CC1CCC(C(C)C)C(OC(=O)Cn2nnc3c(cnn3-c3ccccc3)c2=O)C1 (stereo not drawn) | 3.74%
CCOc1ccc(CN(C)C(=O)c2ccc(=O)[nH]c2)cc1 | 16.6%
